Results taken from the supplement of paper PMC6555819.

Columns and labels:
Assay in all cases: PBM binding z-score (relative to random genomic background probes); higher = stronger binding; sequences stand for … in GC…GCGATTGACAGCGTAGAATGAAGG
[1] = system: FXR:RXRa (NR concentration 270 nM, RXRa partner concentration 90 nM)
How it was run: (§1)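 Binding z-scores take random background probes as their reference. They come from custom Agilent 4×180K protein-binding microarrays incubated 1 h with ligand-free nuclear receptor dimers, with antibodies against each partner (one per run) detecting binding. Scanned fluorescence was regression-normalized.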

[2] = system: LXRa:RXRa (NR concentration 270 nM, RXRa partner concentration 90 nM)
How it was run: as §1

[3] = system: LXRa homodimer (NR concentration 270 nM)
How it was run: as §1

[4] = system: LXRb:RXRa (NR concentration 270 nM, RXRa partner concentration 90 nM)
How it was run: as §1

[5] = system: LXRb homodimer (NR concentration 270 nM)
How it was run: as §1

[6] = system: PPARa:RXRa (NR concentration 270 nM, RXRa partner concentration 90 nM)
How it was run: as §1

[7] = system: PPARg:RXRa (NR concentration 180 nM, RXRa partner concentration 90 nM)
How it was run: as §1

[8] = system: PPARg:RXRa 270nM:90nM, anti-RXR (NR concentration 270 nM, RXRa partner concentration 90 nM)
How it was run: as §1

[9] = system: PPARg:RXRa 30nM:10nM, anti-RXR (NR concentration 30 nM, RXRa partner concentration 10 nM)
How it was run: as §1

[10] = system: PPARg:RXRa 90nM:30nM, anti-RXR (NR concentration 90 nM, RXRa partner concentration 30 nM)
How it was run: as §1

[11] = system: PPARg:RXRa DBDmut IVT, anti-RXR (DBD mutation: RXRa K156A/R161A, NR concentration 270 nM, RXRa partner concentration 90 nM)
How it was run: as §1

[12] = system: PPARg:RXRa IVT, anti-PPARg (NR concentration 270 nM, RXRa partner concentration 90 nM)
How it was run: as §1

[13] = system: PPARg DBDmut:RXRa IVT, anti-PPARg (DBD mutation: PPARg1 K132A/R137A, NR concentration 270 nM, RXRa partner concentration 90 nM)
How it was run: as §1

[14] = system: PPARg DBDmut IVT, anti-PPARg (DBD mutation: PPARg1 K132A/R137A, NR concentration 270 nM)
How it was run: as §1

[15] = system: PPARg homodimer (NR concentration 180 nM)
How it was run: as §1

[16] = system: PXR:RXRa (NR concentration 270 nM, RXRa partner concentration 90 nM)
How it was run: as §1

[17] = system: PXR homodimer (NR concentration 270 nM)
How it was run: as §1

[18] = system: RARa:RXR (NR concentration 270 nM, RXRa partner concentration 90 nM)
How it was run: as §1

[19] = system: RARa homodimer (NR concentration 270 nM)
How it was run: as §1

[20] = system: RARb:RXRa (NR concentration 270 nM, RXRa partner concentration 90 nM)
How it was run: as §1

Sequence | PBM binding z-score [1] | PBM binding z-score [2] | PBM binding z-score [3] | PBM binding z-score [4] | PBM binding z-score [5] | PBM binding z-score [6] | PBM binding z-score [7] | PBM binding z-score [8] | PBM binding z-score [9] | PBM binding z-score [10] | PBM binding z-score [11] | PBM binding z-score [12] | PBM binding z-score [13] | PBM binding z-score [14] | PBM binding z-score [15] | PBM binding z-score [16] | PBM binding z-score [17] | PBM binding z-score [18] | PBM binding z-score [19] | PBM binding z-score [20]
CGTCCAAGGTCTGCAGGTCAGTGAAAGCGACGTG | 0.149 | 0.12 | -0.428 | 0.0193 | -1.21 | 0.759 | -0.32 | 0.0368 | -0.45 | -0.257 | 0.404 | 0.652 | -0.578 | -0.887 | 0.2 | 0.243 | -0.548 | 0.466 | -0.728 | 2.16
GATACAGGGTCCGCTAGAGGCCAGAGTATGGAAA | -0.588 | -0.752 | -0.713 | -1.11 | -1.38 | -0.848 | 0.112 | -0.726 | -0.417 | -1.24 | -1.31 | -0.762 | -1.66 | -1.32 | -0.788 | -0.821 | -0.331 | -0.782 | -1.34 | 0.181
GGAACGAGGGCATCCGAGTTGATAGCATGGCGAT | 1.24 | 0.897 | -0.543 | -0.129 | -0.874 | 1.53 | 1.15 | 0.688 | -0.271 | -0.0258 | 2.9 | 2.23 | -0.317 | -0.705 | -0.0747 | 3.67 | 0.048 | 0.949 | -0.37 | 1.78
TCGAGTGGGTTACCAATGGGGCATTCAGCTTTCT | -1.28 | 0.53 | -0.905 | 0.75 | -0.956 | 0.859 | -0.273 | 0.677 | 0.872 | 0.607 | 2.12 | 1.77 | -0.245 | -0.482 | -0.73 | -0.197 | -0.99 | -0.236 | -0.45 | 0.353
CATACAGGGTCAGCGAGGCCAGAGTAGGGACGGC | 5.13 | 3.36 | -0.392 | 2.27 | -0.0459 | 5 | 4.21 | 3.65 | 0.828 | 2.12 | 0.932 | 2.99 | 0.657 | 0.403 | 1.75 | 3.02 | 0.862 | 3.03 | 0.389 | 4.24
CCAGCTAGGTCATGGTCAGCTAATCTACAGTATG | 3.52 | 2.28 | 0.125 | 1.63 | -0.361 | 3.57 | 2.98 | 3.29 | 0.995 | 2.17 | 4.7 | 4.17 | 0.901 | 0.516 | 1.52 | 1.12 | -0.327 | 2.34 | 0.48 | 3.97
TAACCTAGGTCATGCGGGCCAGTATAGTGTCGGC | 4.19 | 4.46 | 1.83 | 2.55 | -0.0591 | 4.09 | 4.16 | 3.58 | 1.11 | 2.56 | 3.49 | 4.46 | 0.354 | 0.297 | 1.08 | 1.84 | -0.126 | 2.5 | 0.00748 | 3.89
CCTTACGTGTCAAGGTTATAGCACGGGTGGTACG | 0.976 | 0.929 | 0.288 | 0.638 | 0.609 | 1.36 | 0.992 | 0.8 | 0.3 | 0.364 | 0.564 | 0.962 | -0.292 | 0.0662 | 0.942 | 0.998 | 0.776 | 1.16 | 1.18 | 1.57
CCTACTGGTCCAAAGGTCATTGATTCCAATGCTC | 4.78 | 5.17 | 4.86 | 5.02 | 1.52 | 5.67 | 9.11 | 9.11 | 7.82 | 9.09 | 1.53 | 4.41 | 0.302 | 0.567 | 3.79 | 5.35 | 2.05 | 5.46 | 1.48 | 4.42
AGAACGAGGGCACTGAGTTGATAGCACGGGTGGC | 0.0718 | -0.082 | -0.301 | -0.236 | -0.887 | 1.52 | 1.5 | 1.04 | 0.0133 | 0.347 | 3.56 | 2.9 | 0.453 | 0.196 | 0.00559 | 1.21 | 4.15 | 0.453 | -0.261 | 2.09
GCATATAGGTAATACAAGGTGAAAGGCCGATTGT | 0.496 | 1.99 | 0.36 | 0.488 | -0.248 | 1.97 | 2.16 | 2.86 | 1.05 | 2.2 | 3.82 | 3.44 | 0.554 | 0.825 | 0.878 | 0.592 | 0.222 | 1.66 | 0.91 | 0.547
TAGCCTAGGTCATGGGCGAGTATACCACGCGAAC | 4.42 | 3.43 | 0.0703 | 2.28 | -0.329 | 4.15 | 3.46 | 3.42 | 0.67 | 2.09 | 1.54 | 3.26 | 0.096 | -0.639 | 0.74 | 1.53 | -0.407 | 2.3 | -0.782 | 3.91
GCAGACAGGTGAAACGCAGGTAACTCATGGTGGC | -0.174 | -0.103 | -0.708 | -0.224 | -1.24 | 0.901 | 0.886 | 0.443 | -0.0913 | 0.0978 | 1.08 | 0.828 | -0.609 | -0.755 | -0.331 | -0.113 | -0.622 | 0.721 | -0.93 | 0.653
ATCTTTAGGTAACAAGTTCAGTGAAAGAGAGGAC | 1.21 | 1.09 | 0.889 | 1.08 | 1.44 | 1.41 | 0.762 | 1.44 | 0.49 | 0.949 | 2.13 | 1.75 | 1.64 | 1.45 | 1.33 | 1.95 | 1.87 | 1.32 | 1.15 | 1.85
